# Experimental data from PubChem BioAssay (Tox21).
# Records with an inconclusive call do not appear. Values without a mark were called inactive. Activity calls are given as the source filed them. Calls follow the shape of the dose curve; as a rule, active = well fitted curve in the direction sought with a large enough effect in the repeat runs; inconclusive = weak or mixed curves; inactive = no such curve, though single readings can be large; an effect the other way counts as inactive or inconclusive.
# Biological target: Voltage-gated inwardly rectifying potassium channel KCNH2 (Homo sapiens) (UniProt Q12809)
# Sequence (Q12809 whole entry, looked up): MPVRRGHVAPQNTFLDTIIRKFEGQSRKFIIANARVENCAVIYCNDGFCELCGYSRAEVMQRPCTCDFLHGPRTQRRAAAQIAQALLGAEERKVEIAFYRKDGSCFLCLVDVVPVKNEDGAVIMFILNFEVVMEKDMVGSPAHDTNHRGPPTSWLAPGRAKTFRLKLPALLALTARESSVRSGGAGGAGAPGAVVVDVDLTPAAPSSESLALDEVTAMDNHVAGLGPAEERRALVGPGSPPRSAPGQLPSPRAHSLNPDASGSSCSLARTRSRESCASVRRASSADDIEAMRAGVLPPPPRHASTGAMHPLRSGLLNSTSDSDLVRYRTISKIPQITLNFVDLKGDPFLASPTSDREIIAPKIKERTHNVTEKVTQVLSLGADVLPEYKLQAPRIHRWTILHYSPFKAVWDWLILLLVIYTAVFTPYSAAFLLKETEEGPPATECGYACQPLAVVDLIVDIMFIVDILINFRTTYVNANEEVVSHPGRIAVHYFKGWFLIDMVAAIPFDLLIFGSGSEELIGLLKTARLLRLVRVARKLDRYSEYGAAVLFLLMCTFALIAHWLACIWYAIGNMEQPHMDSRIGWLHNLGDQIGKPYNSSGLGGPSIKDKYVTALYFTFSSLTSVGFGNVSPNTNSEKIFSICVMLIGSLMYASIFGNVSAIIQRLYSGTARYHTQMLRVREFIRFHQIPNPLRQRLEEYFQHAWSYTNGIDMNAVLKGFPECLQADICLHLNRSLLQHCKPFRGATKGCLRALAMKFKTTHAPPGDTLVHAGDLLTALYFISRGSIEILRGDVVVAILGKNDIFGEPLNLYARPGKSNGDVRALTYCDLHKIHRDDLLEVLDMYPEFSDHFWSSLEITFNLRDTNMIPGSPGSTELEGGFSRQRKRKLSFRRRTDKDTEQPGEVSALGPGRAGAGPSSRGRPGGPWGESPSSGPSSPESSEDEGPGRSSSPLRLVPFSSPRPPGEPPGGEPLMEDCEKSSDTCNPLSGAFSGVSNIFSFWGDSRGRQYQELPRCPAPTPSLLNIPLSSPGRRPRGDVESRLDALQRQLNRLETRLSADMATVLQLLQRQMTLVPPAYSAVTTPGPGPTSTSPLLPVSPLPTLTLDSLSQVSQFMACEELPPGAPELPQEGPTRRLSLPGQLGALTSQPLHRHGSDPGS
# Test: Human Ether-a-go-go-Related Gene (hERG) channel small molecule antagonists: fluorescence cell-based qHTS assay (AID 1671200);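 as to activity change, negative = inhibition: hERG-expressing U2OS cells given a thallium stimulus after FluxOR II dye loading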
# Details: hERG-U2OS cells, FluxOR thallium flux fluorescence; series mostly up to 76.8 µM; activity change, negative = inhibition: at the top concentration
# Summary of the method: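 Channel function was assessed by thallium flux. Cells seeded the previous day and kept at 37 C took up FluxOR II dye over 1 h in the dark at room temperature, then sat another 10 min before stimulation.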
# % is scaled to controls: 0 for no effect and ±100 for the full control effect; potency is read from the fitted curve at half-maximal effect.
# Also: nearly all actives have a fitted effect of over 50% in size.
SMILES,"activity change, negative = inhibition",Potency
CCS(=O)(=O)C(C)(C)S(=O)(=O)CC,4.94% [at 35.3 µM],
O=C(O)c1ccc2[nH]cc(CCCCN3CC=C(c4ccccc4)CC3)c2c1,-16.8% [at 35.3 µM],
CCN(Cc1ccc(Cl)nc1)/C(=C/[N+](=O)[O-])NC,-3.69% [at 35.3 µM],
C[N+](C)=CCl,1.02%,
CCC(C)(C)c1cc(-n2nc3ccccc3n2)c(O)c(C(C)(C)CC)c1,-3.17%,
OCCSCSCCO,3.69%,
CC(C)[N+](=O)[O-],0.954%,
COC(=O)c1ccccc1S(=O)(=O)NC(=O)N(C)c1nc(C)nc(OC)n1,3.65%,
CN1C(=S)CN=C(c2ccccc2)c2cc(Cl)ccc21,-14.6% [at 35.3 µM],
O=NN1CCN(N=O)CC1,6.28%,
O=C(O)c1cccc(Cl)c1,-0.581%,
O=CNC(N1CCN(C(NC=O)C(Cl)(Cl)Cl)CC1)C(Cl)(Cl)Cl (stereo unspecified),-2.86%,
Cc1ncc2n1-c1ccc(Cl)cc1C(c1ccccc1F)=NC2,-10.7% [at 35.3 µM],
CCOC(=O)CP(=O)(OCC)OCC,-2.85%,
COC(=O)C(c1ccccc1)C1CCCCN1 (stereo unspecified),-4.49%,
COC(=O)C(C)Oc1ccc(Oc2ccc(Cl)cc2Cl)cc1 (stereo unspecified),,38.9 µM (active)
CCCCc1ccc(O)cc1,0.767%,
COc1cc(OC)nc(Oc2cccc(Oc3nc(OC)cc(OC)n3)c2C(=O)O)n1,-1.03%,
N#CCNCC#N,0.0221%,
CCNc1nc(NC(C)C)nc(OC)n1,0.711%,
Cc1cnc[nH]1,1.05%,
CCC1(c2ccccc2)C(=O)NC(=O)NC1=O,1.27%,
CC(Oc1ccc(Oc2ncc(C(F)(F)F)cc2Cl)cc1)C(=O)O (stereo unspecified),-1.1%,
CN(N=O)C(N)=O,-0.594%,
NC1=NC(=O)C(c2ccccc2)O1 (stereo unspecified),4.07% [at 35.3 µM],
OC(Cn1cncn1)(c1ccc(F)cc1)c1ccccc1F (stereo unspecified),1.67%,
ClC(Cl)Br,-1.84%,
CCC#N,-6.04%,

# Biological target: Cytochrome P450 3A4 (Homo sapiens) (UniProt P08684)
# Sequence (P08684 whole entry, looked up): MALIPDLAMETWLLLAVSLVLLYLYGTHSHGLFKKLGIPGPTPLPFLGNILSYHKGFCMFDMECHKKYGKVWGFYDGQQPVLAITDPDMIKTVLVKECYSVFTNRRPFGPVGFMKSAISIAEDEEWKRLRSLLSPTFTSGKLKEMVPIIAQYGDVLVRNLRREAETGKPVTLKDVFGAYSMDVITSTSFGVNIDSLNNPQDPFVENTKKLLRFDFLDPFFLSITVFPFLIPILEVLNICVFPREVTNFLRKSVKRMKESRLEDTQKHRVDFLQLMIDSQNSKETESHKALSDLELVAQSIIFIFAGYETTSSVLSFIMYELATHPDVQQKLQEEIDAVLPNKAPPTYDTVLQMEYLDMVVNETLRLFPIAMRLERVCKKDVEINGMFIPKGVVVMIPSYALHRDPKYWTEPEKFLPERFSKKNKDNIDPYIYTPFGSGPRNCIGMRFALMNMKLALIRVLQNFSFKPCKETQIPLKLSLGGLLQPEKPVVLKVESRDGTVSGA
# Test: Cytochrome P450 Family 3 Subfamily A Member 4 (CYP3A4) small molecule antagonists: luciferase reporter qHTS assay (AID 1671201)
# Details: P450-Glo CYP3A4 enzyme, luciferin luminescence, 1 h; series mostly up to 115 µM; activity change, negative = inhibition: at the top concentration
# Summary of the method: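 Compounds in DMSO were pin-transferred onto CYP3A4 enzyme-substrate mix and held 10 min at room temperature. NADPH regenerating solution started the reaction for 1 h; luciferin detection reagent stopped it, and luminescence was read after 20 min.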
SMILES,"activity change, negative = inhibition",Potency
CCS(=O)(=O)C(C)(C)S(=O)(=O)CC,6.44% [at 52.9 µM],
O=C(O)c1ccc2[nH]cc(CCCCN3CC=C(c4ccccc4)CC3)c2c1,21.6% [at 52.9 µM],
O=[N+]([O-])c1cc(Cl)c(Cl)c(Cl)c1,5.5%,
CCN(Cc1ccc(Cl)nc1)/C(=C/[N+](=O)[O-])NC,0.798% [at 52.9 µM],
C[N+](C)=CCl,-1.13%,
OCCSCSCCO,4.48%,
ClCCCN1CCN(c2cccc(Cl)c2)CC1,99.5% [at 52.9 µM],
C=C(C)CN(CC)c1c([N+](=O)[O-])cc(C(F)(F)F)cc1[N+](=O)[O-],-20.7%,
CC(C)[N+](=O)[O-],0.571%,
Cc1cccc(C#N)c1,0.718%,
COC(=O)c1ccccc1S(=O)(=O)NC(=O)N(C)c1nc(C)nc(OC)n1,0.738%,
CC(C)(C)C(=O)C(Oc1ccc(Cl)cc1)n1cncn1 (stereo unspecified),,0.399 µM (active)
O=NN1CCN(N=O)CC1,9.47%,
O=C(O)c1cccc(Cl)c1,15%,
O=CNC(N1CCN(C(NC=O)C(Cl)(Cl)Cl)CC1)C(Cl)(Cl)Cl (stereo unspecified),,7.96 µM (active)
CCOC(=O)CP(=O)(OCC)OCC,4.82%,
COC(=O)C(c1ccccc1)C1CCCCN1 (stereo unspecified),-15.2%,
COC(=O)C(C)Oc1ccc(Oc2ccc(Cl)cc2Cl)cc1 (stereo unspecified),68.1%,
CCCCc1ccc(O)cc1,6.93%,
C[C@@H]1CN(C2CCC(C#N)(c3ccc(F)cc3)CC2)CC[C@]1(C(=O)O)c1ccccc1 (stereo partly specified),-18.5% [at 52.9 µM],
COc1cc(OC)nc(Oc2cccc(Oc3nc(OC)cc(OC)n3)c2C(=O)O)n1,24.8%,
N#CCNCC#N,0.0182%,
CCC1(c2ccccc2)C(=O)NC(=O)NC1=O,-9.43%,
CC(Oc1ccc(Oc2ncc(C(F)(F)F)cc2Cl)cc1)C(=O)O (stereo unspecified),26%,
CN(N=O)C(N)=O,1.75%,
OC(Cn1cncn1)(c1ccc(F)cc1)c1ccccc1F (stereo unspecified),,0.224 µM (active)
ClC(Cl)Br,5.51%,
CCC#N,9.73%,
